Results taken from PubChem BioAssay (NCATS).
Inconclusive results are not listed. A call without a number means that no potency is given here. Active and inactive are the calls of the source. The call rests on the fitted dose curve; in most records, active means well fitted curve in the direction sought with a large enough effect; inconclusive means small, poorly fitted or top-dose-only effect, or another doubt; inactive means no such curve, though single readings can be large; an effect the other way counts as inactive or inconclusive.

Key:
[1] = target: Aldehyde dehydrogenase, mitochondrial (Homo sapiens) (UniProt P05091); assay: qHTS for Inhibitors of the Aldehyde Dehydrogenase Family (ALDH2) Primary screen (AID 2061308); details: ALDH2 enzyme inhibition qHTS, 1536-well; series mostly up to 56 µM; further: nearly all actives have a fitted effect of over 55% in size
[2] = target: Retinaldehyde dehydrogenase 3 (Homo sapiens) (UniProt P47895); assay: qHTS for Inhibitors of the Aldehyde Dehydrogenase Family (ALDH1A3) Primary screen (AID 2061315); details: ALDH inhibition qHTS; series mostly up to 56 µM

SMILES	Potency [1]	Potency [2]
C=C[C@H]1CN2CC[C@H]1C[C@@H]2C(O)c1ccnc2ccc(OC)cc12 (stereo partly specified)	inactive	inactive
CC(C)c1ccccc1-c1ncc(F)c(NCc2ccc(-c3ccn[nH]3)cc2)n1	inactive	inactive
COc1ccccc1-c1nnc(SCC#CCOC(=O)c2ccc(F)cc2)o1	inactive	inactive
CCN(CC)CCCCn1c(-c2ccccc2)nc2c(NCCOC)nc(C)nc21	inactive	inactive
Cc1cc(C)nc(NC(=S)N2CCN(c3ccc(C(=O)O)cc3)CC2)c1	inactive	inactive
Fc1cc(Nc2nc(-c3ccncc3)nc3ccccc23)ccc1-c1ccncc1	inactive	inactive
O=C1c2ccccc2C(=O)N1c1ccncc1	inactive	inactive
O=C1CCCC2=C1C1(CCCCC1)N=C(Nc1nc3ccccc3o1)N2	inactive	inactive
Cc1ccc(S(=O)(=O)Nc2ccc(F)cc2C(=O)Nc2nc(-c3ccccc3)cs2)cc1	inactive	inactive
O=c1c2[nH]c3cc(Br)sc3c2cnn1Cc1ccccc1F	inactive	inactive
Cc1cccc(C)c1-n1c(SCC(=O)Nc2ccc(C(=O)O)cc2)nnc1-c1ccc([S+](=O)([O-])N2CCCC2)cc1	inactive	inactive
COC(=O)C1CCc2sc(NC(=O)Cc3ccccc3)c(C(=O)Nc3ccc(Cl)cc3)c21 (stereo unspecified)	inactive	inactive
O=C(Nc1ccc(S(=O)(=O)Nc2nccs2)cc1)c1cccnc1	inactive	inactive
Cc1ccc(-c2cc(C(=O)NCC[S+](=O)([O-])O)c3ccccc3n2)cc1C	inactive	inactive
Cc1cnc(-c2ccccc2C(C)C)nc1NC(C)c1ccc(-c2cccnc2)cc1 (stereo unspecified)	inactive	inactive
Clc1ccccc1-c1ccc2ncnc(NCc3cccs3)c2c1	inactive	inactive
c1ccc(CNCc2nnc(-c3cc4ccccc4[nH]3)o2)cc1	inactive	inactive
Cc1ccc(Nc2nc(-c3ccncc3)nc3ccccc23)cc1F	inactive	inactive
C(=Nc1cccnc1)c1cccs1	inactive	inactive
Fc1cc(Nc2nc(-c3ccncc3)nc3ccccc23)ccc1-c1cn[nH]c1	inactive	inactive
COc1ccc(C(=O)N(Cc2ccccc2)Cc2cccs2)c(O)c1	inactive	inactive
O=C(O)c1ccc(-c2ccc3ncnc(N4CCOCC4)c3c2)o1	inactive	inactive

SMILES	Potency [1]	Potency [2]
Fc1cccc(CNc2ncnc3ccc(-c4ccoc4)cc23)c1	inactive	inactive
N#Cc1ccc(NS(=O)(=O)c2ccc3c(c2)CCC(=O)N3)cc1	inactive	inactive
N#Cc1nc(Nc2cc(Cl)cc(Cl)c2)nc(NC2CCCC2)n1	inactive	inactive
CC(=O)Nc1sc2c(c1Br)CCNC2	inactive	inactive
Cc1ccc(-c2csc(NC(=O)c3ccccc3NS(=O)(=O)c3ccc(C)cc3)n2)cc1	inactive	inactive
CC1=C(C(=O)NCc2ccccc2)C(c2ccccc2Br)N=C(Nc2nc3ccccc3o2)N1 (stereo unspecified)	inactive	inactive
COc1cccc(C2c3c(ncn(-c4ccccc4Br)c3=N)Oc3ccc4ccccc4c32)c1 (stereo unspecified)	inactive	inactive
Cc1ccnc(NC(=S)N2CCCN(c3cccc(C(F)(F)F)c3)CC2)c1	inactive	inactive
CCC(C)(CCN1CCOCC1)N(Cc1cc2ccccc2n(C)c1=O)C(=O)C1CCCCC1 (stereo unspecified)	inactive	inactive
CCSC1=NS(=O)(=O)c2ccccc21	inactive	inactive
Cc1ccc(NC(=O)c2ccc(-c3nc4ccccc4[nH]3)cc2)cc1Br	inactive	inactive
CC(C)c1cc(C(C)C)c(S(=O)(=O)Nc2cccc3cccnc23)c(C(C)C)c1	inactive	inactive
O=C(Cn1nc(-c2cccnc2)ccc1=O)NCCc1ccccc1	inactive	inactive
CC(O)C(O)/C=C/C=C/C(=O)O[C@@H]1C=C(C(=O)O)[C@](O)(CO)[C@@]2(C)CCCC(C)(C)[C@H]12 (stereo partly specified)	inactive	inactive
CC(=O)c1ccc(N2CCN(S(=O)(=O)c3ccc4c(c3)CC(=O)N4)CC2)cc1	inactive	inactive
COc1cccc(C2c3c(ncn(-c4cccc(C)c4)c3=N)Oc3ccc4ccccc4c32)c1 (stereo unspecified)	inactive	inactive
O=C(NC(c1ccco1)c1cc(Cl)c2cccnc2c1O)c1ccc(F)c(F)c1 (stereo unspecified)	inactive	inactive
Cc1ccccc1C(=O)NCC(=O)OC(C(=O)Nc1cc(C(F)(F)F)ccc1Cl)c1ccccc1 (stereo unspecified)	inactive	inactive
O=C1CCc2cc(S(=O)(=O)Nc3ccccc3F)ccc2N1	inactive	inactive
COc1ccc(C(=O)N(Cc2ccccc2)Cc2ccccc2)cc1COc1ccc(NC(C)=O)cc1	inactive	inactive
Cc1cccc(-n2cnc3cc(C(=O)N4CCCC(C(C)C)C4)ccc32)c1 (stereo unspecified)	inactive	inactive
